Only some compounds are listed: those with a hit (about 12% of all), similar ones and a draw of the others.
G9a inh = G9a (human) methyltransferase inhibition. AID 504332. Q96KQ7. Potency, µM (series often up to 102 µM), without a hit: top-dose activity, negative = inhibition, most hits filed as inhibitors. actives 8.8% (n = 350,000). G9a H3K9 monomethylation, AlphaScreen, 2 h; note: % is set by controls: 0 for no effect and ±100 for the full control effect; nearly all actives have a fitted effect of over 75% in size
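Step 1: enzyme (final 20 nM) with compound, 15 min RT. Step 2: substrate peptide 500 nM and SAM 20 uM, 2 h RT. Step 3: anti-H3K9me1 antibody and AlphaScreen beads, 10 min, then plate read.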
Sfp PPTase inh = Sfp phosphopantetheinyl transferase inhibition | actives 3.5% (n = 310,000) | AID 1490 | Biochemical Sfp PPTase activity, qHTS | Q9F4F7 | Potency, µM, for the others: largest response in the series, negative = inhibition, most hits filed as inhibitors;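 note: the enzyme is Sfp with the accession as filed and its product quenches rhodamine fluorescence; 0% = enzyme reaction without inhibitor and -100% = no enzyme wells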
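Compounds were incubated with enzyme (final 15 nM) for 15 min at room temperature before substrate addition started the reaction. Fluorescence at 525 nm excitation, 598 nm emission was recorded immediately and after 30 minutes.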
BAZ2B inh = inhibitors of human BAZ2B bromodomain | AlphaScreen BAZ2B-H3K14Ac peptide displacement | Potency, µM (top dose mostly 114 µM), without a hit: top-dose activity change, negative = inhibition, usual class: inhibitors | actives 4.4% (n = 360,000); note: % is set by controls: 0 for no effect and ±100 for the full control effect; nearly all actives have a fitted effect of over 60% in size
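Multi-concentration screen (max 110 uM) measuring displacement of acetylated histone H3 peptide from BAZ2B by AlphaScreen, using 50 nM protein, 50 nM peptide and 10 ug/mL streptavidin donor plus Ni-chelate acceptor beads.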
HP1b chromo inh = HP1-beta chromodomain-methylated histone interaction inhibition; AlphaScreen HP1-beta / biotin-H3K9me3 peptide binding; Potency, µM (titrated, usually from 114 µM), for inactives: at the top dose activity change, negative = inhibition, usual class: inhibitors; actives 0.56% (n = 390,000); AID 540317; note: nearly all actives have a fitted effect of over 70% in size
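Compound inhibition of the preformed complex between 50 nM HP1-beta and 50 nM biotinylated H3K9me3 peptide was read by AlphaScreen. Buffer was PBS pH 7.4 with 0.01% Tween-20. Incubations ran 30 min at room temperature, with 10 ug/mL donor/acceptor beads.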
JMJD2A Tudor = blocks the human JMJD2A Tudor domain | O75164 | AlphaScreen JMJD2A-Tudor / H3K4me3 peptide binding | Potency, µM (top dose mostly 114 µM), for the others: at the highest dose activity change, negative = inhibition, hits mostly inhibitors | actives 4.4% (n = 390,000) | AID 504339; note: % is set by controls: 0 for no effect and ±100 for the full control effect; nearly all actives have a fitted effect of over 50% in size
* marks the source's active call; other numbers are inactive results; ? = inconclusive; / = not tested or not shown; ! = repeats disagree; [ ] = dose if it differs, or a comment. Calls come from the whole dose curve; as a rule, active = well fitted curve in the direction sought with a large enough effect; inconclusive = small, poorly fitted or top-dose-only effect, or another doubt; inactive = no such curve, though single readings can be large; an effect the other way counts as inactive or inconclusive. Potency is the fitted concentration of half-maximal effect.

SMILES | G9a inh | Sfp PPTase inh | BAZ2B inh | HP1b chromo inh | JMJD2A Tudor
COC(=O)c1ccc(NS(=O)(=O)c2ccc(Cl)cc2)o1 | 50µM* | 15% | ? | -6% | -12%[11.4 µM]
CC1=CC(=O)c2ccccc2C1=O | 8.9µM* | ? | ? | 33% | 10%
Cc1cc(SCC(=O)O)nc2ccccc12 | 11% | -7% | 23% | 6% | -7%
Cn1c(N)nc2nc[nH]c2c1=S | / | / | / | 46% | 40µM*
COc1ccc(/C=C(\C#N)C(=O)NCCc2ccccc2)cc1OCc1ccccc1 | 1µM* | 13% | 42% | 42% | -7%
COc1ccc(CC2(CO)CCN(Cc3cccnc3)CC2)cc1 | 35µM* | 8.9µM* | -16% | 46% | 11%[57.1 µM]
C#CCN1C(=O)S/C(=C\c2ccc(-c3ccc(Cl)c(C(=O)O)c3)o2)C1=O | 45µM* | -9% | -32% | 32% | -1%
COc1ccc2c(c1O)C(=O)c1ccccc1C2=O | 9%[12.7 µM] | 0% | -24% | / | /
O=C(NNC(=O)C1CCN(c2ncccn2)CC1)c1ccc(Cl)cc1 | 12% | 8% | 3% | 33% | -11%
CCOc1ccccc1CNC(=O)CCNS(=O)(=O)c1ccc2[nH]c(=O)oc2c1 | 18% | 9% | -22% | 32% | -21%
COc1ccc(NC(=S)NC(NC(=O)c2cccc3ccccc23)C(Cl)(Cl)Cl)c([N+](=O)[O-])c1 (stereo not drawn) | 45µM* | -2% | ? | -21% | ?
CCc1ccc(NC(=S)Nc2cc(C(=O)O)ccc2N2CC3CC(C2)c2cccc(=O)n2C3)cc1 (stereo not drawn) | ? | 56µM* | / | 1% | -17%
Cc1ccc(NC(=O)CCCc2ccccc2)c([N+](=O)[O-])c1 | 3.2µM* | 3% | ? | ? | ?
Cc1nn(Cc2ccc(F)cc2)c2sc(C(=O)Nc3ccc(N4CCOCC4)cc3N3CCOCC3)cc12 | 11µM* | 5% | 40µM* | ? | ?
Cn1cccc1C(=S)N1CCOCC1 | ? | -27% | 9% | -15% | -11%
O=C1OC(/C(=C\Nc2cc(Cl)ccc2O)[N+](=O)[O-])c2ccccc21 (stereo not drawn) | 10µM* | 3% | 45µM* | ? | ?
COc1ccc(/C=N/Nc2cc(C)nc(N3CCOCC3)n2)c(OC)c1 | 5% | 8% | -13% | 9% | -13%
COc1ccc(C(c2nnnn2Cc2ccc(F)cc2)N2CCN(c3ccccc3)CC2)cc1 (stereo not drawn) | -2% | 7% | -8% | 11% | -24%
COCCCNC(=O)c1cc(=O)n(Cc2ccc(Cl)cc2)c2ccccc12 | 31% | -13% | 18% | -1% | ?
Cc1ccc(-c2ccc(CCC(=O)O)n2-c2ccc(C)c(Cl)c2)cc1 | 13µM* | / | ? | -19% | ?
COc1ccc(N2CCN(C(=O)CCc3ccccc3)CC2)cc1 | 32µM* | 7% | -22% | 23% | -14%
COc1cc(/C=N/Nc2nc(C)cc(=O)[nH]2)ccc1O | 29%[0.501 µM] | -19% | -3% | 45% | 3%
Nc1nc(NC(=O)c2ccc(Cl)cc2)nn1-c1ccccc1 | 0%[59 µM] | 2% | ? | 26% | -18%
CC(C)(C)c1ccc(C(=O)Nc2ccc(Cl)cc2)cc1 | -64%[59 µM] | -6% | -6% | 20% | -3%
Cc1ccc(C)c(NC(=O)c2cc(S(=O)(=O)N3CCCCC3)ccc2N2CCOCC2)c1 | 19%[12.7 µM] | / | 11% | 33% | -17%
SMILES | G9a inh | Sfp PPTase inh | BAZ2B inh | HP1b chromo inh | JMJD2A Tudor
CN1Cc2cc(C(=O)c3cc(Cl)cc(CSc4ncccn4)c3O)cnc2NC1=O | 50µM* | 2% | -30% | / | /
Cc1cc(O)c(/C=N/OCc2ccc(Cl)cc2Cl)c(=O)o1 | 20µM* | -2% | 1% | 10% | ?
NC(=S)NCCCC(N)C(=O)O (stereo not drawn) | 8.9µM* | / | / | / | /
CCOC(=O)OC(C)OC(=O)[C@@H]1N2C(=O)[C@@H](NC(=O)[C@H](N)c3ccccc3)[C@H]2SC1(C)C (stereo partly drawn) | -5%[59 µM] | / | 8% | 30% | -10%
O=C1C(Nc2ccccc2)=C/C(=N/S(=O)(=O)c2cccs2)c2ccccc21 | 8.9µM* | ? | 2.8µM* | 11µM* | 4µM*
O=C(N/N=C/c1ccco1)c1cc(C2CC2)nc2ccccc12 | ? | -3% | -1% | / | /
O=C1NC(=S)SC1=Cc1ccc(Cl)cc1 | / | / | / | -26% | ?
COc1ccc(S(=O)(=O)n2cnc3ccccc32)cc1OC | 71µM* | 7% | -7% | 37% | 14%
CCCCn1c(N)c(N(Cc2ccccc2OC)C(=O)c2cc(=O)[nH]c3ccccc23)c(=O)[nH]c1=O | 35µM* | / | 34% | 6% | -12%
O=C(O)c1ccc(-c2ccc(Cl)cc2Cl)o1 | 2% | 14% | -26% | 3% | -28%
COc1cccc(C2/C(=C(\O)c3ccc4c(c3)OCCO4)C(=O)C(=O)N2CCCN2CCOCC2)c1OC (stereo not drawn) | 3.5µM* | 14% | -3% | 54% | -2%
O=c1cc(N2CCCCC2)c(-c2ccccc2)nn1Cc1ccc(Cl)cc1Cl | / | ? | 21% | 26% | -13%[11.4 µM]
C/C(=N\Nc1nc(C(C)(C)C)cs1)c1ccc(O)cc1 | 32µM* | 50µM* | ? | -22% | ?
CN(C)c1ccc(NC(=O)c2cccc(N3C(=O)CCC3=O)c2)cc1 | 40µM* | -3% | -12% | 15% | -32%
COc1ccc2c(c1)C(C)=CC(C)(C)N2C(=O)CN1C(=O)CCC1=O | 16%[59 µM] | 6% | 10% | 20% | 8%
c1cn2cc(-c3ccc4c(c3)OCO4)nc2s1 | 20%[2.33 µM] | 32µM* | ? | ? | -27%
O=C(CN1CCN(c2ccc(O)cc2)CC1)Nc1cc([N+](=O)[O-])ccc1Cl | 5.6µM* | ? | ? | -21% | ?
COc1ccc(-c2ccc3c(c2)S(=O)(=O)c2cccc(C(=O)NCCOc4ccccc4Cl)c2C3=O)cc1OC | / | / | / | -2% | ?
O=C1CC(N2CCN(c3ccccc3)CC2)C(=O)N1c1ccc2c(c1)OCCO2 (stereo not drawn) | -40%[59 µM] | 8% | -1% | 37% | -3%
N#CCC(=O)N/N=C/c1cn(Cc2ccccc2C#N)c2ccccc12 | ? | -1% | -24% | -5% | -8%
COc1ccccc1NC(=O)Nc1ccc(N2CCOCC2)cc1 | 32µM* | -1% | -24% | -1% | ?
CCCCCOC(=O)Cn1c(=O)c2c(nc(N3CCOCC3)n2C)n(C)c1=O | 10µM* | -3% | 8% | 1% | ?
CCc1c(C)sc(NC(=O)c2ccco2)c1C#N | / | -2% | -10% | 24% | -7%
